Several values for one entry are separate records, joined by “and”; a condition that tells them apart may be missing. Equal values may be shown once. The panel holds about 79,000 compounds, 15% with a hit somewhere; the sample as a whole holds those more often. Activity calls are given as the source filed them. Cut-off read from the data, not from the text of the source: active = growth inhibition above about 70%; inactive = the rest.
Experiments:
[1] = NCI Yeast Anticancer Drug Screen. Data for the rad52 strain (AID 147);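 note: 0% = growth of vehicle-treated control cultures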; details: S. cerevisiae rad52 mutant growth inhibition, active compounds read high
How it was run: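 Read-out: growth inhibition versus vehicle-treated controls. Cells were a DNA repair-deficient yeast strain treated with compounds.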

[2] = NCI Yeast Anticancer Drug Screen. Data for the wt1 strain (AID 149);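 note: 0% = growth of vehicle-treated wt1 cultures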; details: S. cerevisiae wt1 strain (SPY 50644) growth inhibition, active compounds read high
How it was run: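 Yeast wt1 strain exposed to compounds; growth inhibition measured relative to vehicle-treated controls.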

[3] = NCI Yeast Anticancer Drug Screen. Data for the rad50EPP+ strain (AID 151);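 note: 0% = growth of vehicle-treated control cultures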; details: S. cerevisiae rad50 mutant strain, active compounds read high
How it was run: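 Growth inhibition read against vehicle controls in rad50EPP+ yeast, a strain altered in DNA damage repair, after compound exposure.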

[4] = NCI Yeast Anticancer Drug Screen. Data for the mgt1 strain (AID 153); details: S. cerevisiae mgt1 mutant growth inhibition, active compounds read high
How it was run: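 mgt1 yeast grown with test compound; read-out is growth inhibition versus vehicle-treated cultures.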

[5] = NCI Yeast Anticancer Drug Screen. Data for the rad50 strain (AID 155);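 note: 0% = growth of vehicle-only cultures of the same strain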; details: S. cerevisiae rad50 strain growth inhibition, active compounds read high
How it was run: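 Yeast carrying a defined DNA repair defect were exposed to test compounds, and growth was compared with vehicle-treated controls to give percent inhibition.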

[6] = NCI Yeast Anticancer Drug Screen. Data for the mec2-1 strain (AID 157); details: S. cerevisiae mec2-1 strain, active compounds read high
How it was run: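 Yeast mec2-1 mutant treated with compound. Readout: growth inhibition vs vehicle controls.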

[7] = NCI Yeast Anticancer Drug Screen. Data for the sgs1 mgt1 strain (AID 161);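 note: 0% = growth of cultures given vehicle only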; details: S. cerevisiae sgs1 mgt1 strain, active compounds read high
How it was run: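 Test agents were incubated with a DNA-repair-mutant yeast strain. Growth was then read and compared against vehicle-treated controls.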

[8] = NCI Yeast Anticancer Drug Screen. Data for the CLN2oe strain (AID 163);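 note: 0% = growth of vehicle-only control cultures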; details: S. cerevisiae CLN2oe strain, active compounds read high
How it was run: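 Read-out: yeast growth inhibition, expressed relative to vehicle-only controls. The strain bears an engineered cell-cycle alteration.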

[9] = NCI Yeast Anticancer Drug Screen. Data for the cln2 rad14 strain (AID 165);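 note: 0% = growth equal to vehicle treated cultures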; details: S. cerevisiae cln2 rad14 strain, active compounds read high
How it was run: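 cln2 rad14 yeast strain; compound exposure; growth inhibition read vs vehicle controls.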

[10] = NCI Yeast Anticancer Drug Screen. Data for the bub3 strain (AID 167); details: S. cerevisiae bub3 mutant strain, active compounds read high
How it was run: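 Compounds were applied to a genetically altered yeast strain carrying a cell-cycle control defect. Growth inhibition was scored against vehicle-treated controls.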

[11] = NCI Yeast Anticancer Drug Screen. Data for the wt2 strain (AID 169);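 note: 0% = growth of vehicle-treated yeast cultures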; details: S. cerevisiae wt2 strain growth inhibition, active compounds read high
How it was run: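 Read-out: growth inhibition versus vehicle-treated control cultures after compound exposure of the yeast strain.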

[12] = NCI Yeast Anticancer Drug Screen. Data for the mlh1 strain (AID 171);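 note: 0% = growth of vehicle-treated control cultures of the same strain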; details: S. cerevisiae mlh1 strain growth inhibition, active compounds read high
How it was run: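 Read-out: growth inhibition versus vehicle controls. Strain: engineered yeast with a defined DNA repair or cell cycle defect, compound-treated.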

[13] = NCI Yeast Anticancer Drug Screen. Data for the sgs1 strain (AID 173);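 note: 0% = growth of vehicle-only control cultures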; details: S. cerevisiae sgs1 mutant, active compounds read high
How it was run: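 Read-out: yeast growth inhibition relative to vehicle controls, following compound exposure of a strain with a defined DNA repair/cell cycle alteration.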

[14] = NCI Yeast Anticancer Drug Screen. Data for the mlh1 rad18 strain (AID 175); details: S. cerevisiae mlh1 rad18 strain growth inhibition, active compounds read high
How it was run: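 Yeast w/ defined DNA-repair lesions; compound exposure; growth vs vehicle controls → % inhibition.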

[15] = NCI Yeast Anticancer Drug Screen. Data for the rad18 strain (AID 177); details: S. cerevisiae rad18 mutant growth inhibition, active compounds read high
How it was run: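 Readout: growth inhibition vs vehicle controls. Cells: genetically altered yeast strain, DNA repair defect.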

[16] = NCI Yeast Anticancer Drug Screen. Data for the rad14 strain (AID 159);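 note: 0% = growth of vehicle-treated control cultures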; details: S. cerevisiae rad14 strain growth inhibition, active compounds read high
How it was run: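 Yeast cells carrying a defined DNA-repair defect were exposed to compounds, and growth inhibition was calculated relative to vehicle-treated control cultures.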

[17] = at 5.0 µM (retest, dose inferred, filed as 0.5)
[18] = at 50.0 µM (retest, dose inferred, filed as 5.0)

Measured: growth inhibition

O=S(=O)(O)/C(=C\c1ccccc1)c1ccccc1 (tested in a mixture with another compound)
active: [10]; [17] 97% | [10]; [18] 95%
inactive: [1]; at 1.2 µM -3% | [1]; at 3.7 µM -2% | [1]; at 11.0 µM -6% | [1]; at 33.0 µM -5% | [1]; at 100.0 µM -8% | [2]; at 1.2 µM 1% | [2]; at 3.7 µM 0% | [2]; at 11.0 µM 1% | [2]; at 33.0 µM 0% | [2]; at 100.0 µM -1% | [3]; at 1.2 µM -3% | [3]; at 3.7 µM -2% | [3]; at 11.0 µM -3% | [3]; at 33.0 µM -3% | [3]; at 100.0 µM 3% | [4]; at 1.2 µM 0% | [4]; at 3.7 µM -1% | [4]; at 11.0 µM -1% | [4]; at 33.0 µM -2% | [4]; at 100.0 µM -2% | [5]; at 1.2 µM 0% | [5]; at 3.7 µM -5% | [5]; [17] 15% | [5]; at 11.0 µM 1% | [5]; at 33.0 µM -5% | [5]; [18] 15% | [5]; at 50.0 µM -10.3% and -8% and 14.8% | [5]; at 100.0 µM -4% | [6]; at 1.2 µM -3% | [6]; at 3.7 µM -2% | [6]; [17] 24% | [6]; at 11.0 µM -3% | [6]; at 33.0 µM -2% | [6]; [18] 24% | [6]; at 50.0 µM 2.1% and -4.7% and -21.4% | [6]; at 100.0 µM 10% | [7]; [17] 12% | [7]; [18] 3% | [7]; at 50.0 µM -28.2% and -11.8% and -14.2% | [8]; at 1.2 µM -3% | [8]; at 3.7 µM -1% | [8]; at 11.0 µM -5% | [8]; at 33.0 µM -7% | [8]; at 100.0 µM 2% | [9]; [17] 55% | [9]; [18] 23% | [9]; at 50.0 µM 28.4% and 15.9% and 9.35% | [10]; at 1.2 µM -11% | [10]; at 3.7 µM -6% | [10]; at 11.0 µM -30% | [10]; at 33.0 µM 19% | [10]; at 50.0 µM -19.1% and -0.25% and 3.5% | [10]; at 100.0 µM 1% | [11]; at 1.2 µM -2% | [11]; at 3.7 µM 0% | [11]; at 11.0 µM -4% | [11]; at 33.0 µM -2% | [11]; at 100.0 µM -2% | [12]; at 1.2 µM 0% | [12]; at 3.7 µM 2% | [12]; at 11.0 µM 1% | [12]; at 33.0 µM -22% | [12]; at 100.0 µM 10% | [13]; at 1.2 µM 0% | [13]; at 3.7 µM -1% | [13]; at 11.0 µM -2% | [13]; at 33.0 µM -5% | [13]; at 100.0 µM -4% | [14]; [17] 39% | [14]; [18] 4% | [14]; at 50.0 µM 8.8% and -6.15% and -15.1% | [15]; at 1.2 µM -2% | [15]; at 3.7 µM 2% | [15]; at 11.0 µM 5% | [15]; at 33.0 µM -5% | [15]; at 100.0 µM -11%

CC1=C2C(=C[C@@](C)(CO)[C@@H]2O)C(=O)[C@](C)(O)C12CC2
active: [1]; at 100.0 µM 74% | [5]; at 100.0 µM 70% | [13]; at 100.0 µM 73% | [15]; at 3.7 µM 74% | [15]; at 11.0 µM 90% | [15]; at 33.0 µM 93% | [15]; at 100.0 µM 95%
inactive: [1]; at 1.2 µM 2% | [1]; at 3.7 µM 9% | [1]; at 11.0 µM 21% | [1]; at 33.0 µM 42% | [2]; at 1.2 µM 1% | [2]; at 3.7 µM -1% | [2]; at 11.0 µM 0% | [2]; at 33.0 µM 0% | [2]; at 100.0 µM 25% | [3]; at 1.2 µM -3% | [3]; at 3.7 µM -1% | [3]; at 11.0 µM 1% | [3]; at 33.0 µM -2% | [3]; at 100.0 µM 1% | [4]; at 1.2 µM -3% | [4]; at 3.7 µM -1% | [4]; at 11.0 µM 0% | [4]; at 33.0 µM 2% | [4]; at 100.0 µM 0% | [5]; at 1.2 µM 2% | [5]; at 3.7 µM 2% | [5]; at 11.0 µM 11% | [5]; at 33.0 µM 31% | [5]; at 50.0 µM 33.8% | [6]; at 1.2 µM 0% | [6]; at 3.7 µM 0% | [6]; at 11.0 µM 1% | [6]; at 33.0 µM 13% | [6]; at 50.0 µM 22.9% | [6]; at 100.0 µM 48% | [16]; at 1.2 µM 1% | [16]; at 3.7 µM -1% | [16]; at 11.0 µM 4% | [16]; at 33.0 µM 13% | [16]; at 100.0 µM 41% | [7]; at 50.0 µM 44% | [8]; at 1.2 µM -5% | [8]; at 3.7 µM -8% | [8]; at 11.0 µM -10% | [8]; at 33.0 µM -13% | [8]; at 100.0 µM -5% | [9]; at 50.0 µM 22.6% | [10]; at 1.2 µM -4% | [10]; at 3.7 µM -5% | [10]; at 11.0 µM -7% | [10]; at 33.0 µM -10% | [10]; at 50.0 µM -41% | [10]; at 100.0 µM -12% | [12]; at 1.2 µM 0% | [12]; at 3.7 µM 1% | [12]; at 11.0 µM 2% | [12]; at 33.0 µM 3% | [12]; at 100.0 µM 7% | [13]; at 1.2 µM 3% | [13]; at 3.7 µM 10% | [13]; at 11.0 µM 24% | [13]; at 33.0 µM 50% | [14]; at 50.0 µM 11.7% | [15]; at 1.2 µM 37%

O=C1C2CC(Cl)C(SSC3CC4C(=O)N(SC(Cl)(Cl)C(Cl)Cl)C(=O)C4CC3Cl)CC2C(=O)N1SC(Cl)(Cl)C(Cl)Cl (centres undefined)
active: [1]; at 1.2 µM 71% | [1]; at 3.7 µM 91% | [1]; at 11.0 µM 96% | [1]; at 33.0 µM 95% | [1]; at 100.0 µM 89% | [2]; at 3.7 µM 83% | [2]; at 11.0 µM 97% | [2]; at 33.0 µM 96% | [2]; at 100.0 µM 93% | [3]; at 1.2 µM 75% | [3]; at 3.7 µM 97% | [3]; at 11.0 µM 98% | [3]; at 33.0 µM 97% | [3]; at 100.0 µM 93% | [5]; at 3.7 µM 92% | [5]; [17] 98% | [5]; at 11.0 µM 97% | [5]; at 33.0 µM 96% | [5]; [18] 95% | [5]; at 50.0 µM 90.3% | [5]; at 100.0 µM 90% | [6]; at 3.7 µM 91% | [6]; [17] 100% | [6]; at 11.0 µM 99% | [6]; at 33.0 µM 98% | [6]; [18] 98% | [6]; at 50.0 µM 90.4% | [6]; at 100.0 µM 94% | [16]; at 1.2 µM 83% | [16]; at 3.7 µM 96% | [16]; at 11.0 µM 97% | [16]; at 33.0 µM 96% | [16]; at 100.0 µM 90% | [7]; [18] 95% | [7]; at 50.0 µM 89.5% | [8]; at 3.7 µM 96% | [8]; at 11.0 µM 98% | [8]; at 33.0 µM 97% | [8]; at 100.0 µM 90% | [9]; at 50.0 µM 84.9% | [10]; at 1.2 µM 80% | [10]; at 3.7 µM 99% | [10]; at 11.0 µM 99% | [10]; at 33.0 µM 96% | [10]; [18] 98% | [10]; at 50.0 µM 92.8% | [10]; at 100.0 µM 90% | [11]; at 3.7 µM 95% | [11]; at 11.0 µM 98% | [11]; at 33.0 µM 97% | [11]; at 100.0 µM 90%
inactive: [2]; at 1.2 µM 14% | [5]; at 1.2 µM 49% | [6]; at 1.2 µM 37% | [7]; [17] -9% | [8]; at 1.2 µM 40% | [9]; [17] -20% | [9]; [18] -57% | [10]; [17] -6% | [11]; at 1.2 µM 17%
